# This is one part of a sample in which the strongest signals are shown more often than they occur.
# Tests used:
# Assay in all cases: glycan array binding signal (z-score within array); higher = stronger binding
# Details in all cases: glycan notation: IUPAC condensed, linker removed; mutation: N224Q
# [1] = target: Gal(b1-4)GlcNAc(b1-3)Gal(b1-4)GlcNAc(b1-3)Gal(b1-4)GlcNAc(b1-3)Gal(b1-4)GlcNAc(b1-2)[Gal(b1-4)GlcNAc(b1-3)Gal(b1-4)GlcNAc(b1-3)Gal(b1-4)GlcNAc(b1-3)Gal(b1-4)GlcNAc(b1-6)]Man(a1-6)[Gal(b1-4)GlcNAc(b1-3)Gal(b1-4)GlcNAc(b1-3)Gal(b1-4)GlcNAc(b1-3)Gal(b1-4)GlcNAc(b1-2)Man(a1-3)]Man(b1-4)GlcNAc(b1-4)[Fuc(a1-6)]GlcNAc
# In short: (§1)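 Arrays were curated from the Consortium for Functional Glycomics database, 3228 in total, and kept only where the protein sequence was available. Binding is expressed as a within-array Z-score. This score was averaged across arrays of the same protein sequence at different concentrations or buffers and across linkers, and negative values can be read as non-binding.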
# Gal3S(b1-4)Glc = target: Gal3S(b1-4)Glc
# In short: as §1
# [2] = target: GlcNAc(a1-4)Gal(b1-4)GlcNAc(b1-3)Gal(b1-4)Glc
# In short: as §1
# [3] = target: GlcNAc(b1-3)Gal(b1-4)GlcNAc(b1-3)Gal(b1-4)GlcNAc(b1-2)Man(a1-3)[GlcNAc(b1-3)Gal(b1-4)GlcNAc(b1-3)Gal(b1-4)GlcNAc(b1-2)Man(a1-6)]Man(b1-4)GlcNAc(b1-4)[Fuc(a1-6)]GlcNAc
# In short: as §1
# [4] = target: GlcNAc(b1-3)Gal(b1-4)GlcNAc(b1-3)Gal(b1-4)GlcNAc(b1-3)Gal(b1-4)GlcNAc(b1-2)[GlcNAc(b1-3)Gal(b1-4)GlcNAc(b1-3)Gal(b1-4)GlcNAc(b1-3)Gal(b1-4)GlcNAc(b1-6)]Man(a1-6)[GlcNAc(b1-3)Gal(b1-4)GlcNAc(b1-3)Gal(b1-4)GlcNAc(b1-3)Gal(b1-4)GlcNAc(b1-2)Man(a1-3)]Man(b1-4)GlcNAc(b1-4)[Fuc(a1-6)]GlcNAc
# In short: as §1
# [5] = target: GlcNAc(b1-3)Gal(b1-4)GlcNAc(b1-3)Gal(b1-4)GlcNAc(b1-3)Gal(b1-4)GlcNAc(b1-3)Gal(b1-4)GlcNAc(b1-2)Man(a1-3)[GlcNAc(b1-3)Gal(b1-4)GlcNAc(b1-3)Gal(b1-4)GlcNAc(b1-3)Gal(b1-4)GlcNAc(b1-3)Gal(b1-4)GlcNAc(b1-2)Man(a1-6)]Man(b1-4)GlcNAc(b1-4)[Fuc(a1-6)]GlcNAc
# In short: as §1
# [6] = target: GlcNAc(b1-3)[GlcNAc(b1-6)]Gal(b1-4)GlcNAc
# In short: as §1
# GlcNAc(b1-6)GalNAc = target: GlcNAc(b1-6)GalNAc
# In short: as §1
# [7] = target: Man(a1-2)Man(a1-3)[Man(a1-2)Man(a1-6)]Man(a1-6)[Man(a1-2)Man(a1-2)Man(a1-3)]Man(b1-4)GlcNAc(b1-4)GlcNAc
# In short: as §1
# [8] = target: Neu5Ac(a2-3)Gal(b1-3)GlcNAc(b1-2)Man
# In short: as §1
# [9] = target: Neu5Ac(a2-3)Gal(b1-4)GlcNAc(b1-2)[Neu5Ac(a2-3)Gal(b1-4)GlcNAc(b1-4)]Man(a1-3)[GlcNAc(b1-4)][Neu5Ac(a2-3)Gal(b1-4)GlcNAc(b1-2)[Neu5Ac(a2-3)Gal(b1-4)GlcNAc(b1-6)]Man(a1-6)]Man(b1-4)GlcNAc(b1-4)GlcNAc
# In short: as §1
# [10] = target: Neu5Ac(a2-3)Gal(b1-4)GlcNAc(b1-3)Gal(b1-4)[Fuc(a1-3)]GlcNAc
# In short: as §1
# [11] = target: Neu5Ac(a2-3)Gal(b1-4)[Fuc(a1-3)]GlcNAc
# In short: as §1
# [12] = target: Neu5Ac(a2-3)Gal(b1-4)[Fuc(a1-3)]GlcNAc(b1-2)Man
# In short: as §1
# Neu5Ac(a2-6)Gal = target: Neu5Ac(a2-6)Gal
# In short: as §1
# [13] = target: Neu5Ac(a2-6)Gal(b1-4)GlcNAc(b1-2)[Neu5Ac(a2-6)Gal(b1-4)GlcNAc(b1-6)]Man(a1-6)[Neu5Ac(a2-6)Gal(b1-4)GlcNAc(b1-2)Man(a1-3)][GlcNAc(b1-4)]Man(b1-4)GlcNAc(b1-4)GlcNAc
# In short: as §1
# [14] = target: Neu5Ac(a2-6)Gal(b1-4)GlcNAc(b1-3)Gal(b1-3)GlcNAc
# In short: as §1
# [15] = target: Neu5Ac(a2-6)GalNAc(b1-4)GlcNAc
# In short: as §1
# [16] = target: Neu5Ac(a2-6)GlcNAc(b1-4)GlcNAc
# In short: as §1
# [17] = target: Neu5Gc(a2-3)Gal(b1-4)[Fuc(a1-3)]GlcNAc
# In short: as §1
binder,measurement,setting,value
AAL (Aleuria aurantia) (protein) MPTEFLYTSKIAAISWAATGGRQQRVYFQDLNGKIREAQRGGDNPWTGGSSQNVIGEAKLFSPLAAVTWKSAQGIQIRVYCVNKDNILSEFVYDGSKWITGQLGSVGVKVGSNSKLAALQWGGSESAPPNIRVYYQKSNGSGSSIHEYVWSGKWTAGASFGSTVPGTGIGATAIGPGRLRIYYQATDNKIREHCWDSNSWYVGGFSASASAGVSIAAISWGSTPQIRVYWQKGREELYEAAYGGSWNTPGQIKDASRPTPSLPDTFIAANSSGNIDISVFFQASGVSLQQWQWISGKGWSIGAVVPTGTPAGW,glycan array binding signal (z-score),[1],-0.229
same,glycan array binding signal (z-score),Gal3S(b1-4)Glc,-0.321
same,glycan array binding signal (z-score),[2],-0.318
same,glycan array binding signal (z-score),[3],2.92
same,glycan array binding signal (z-score),[4],-0.085
same,glycan array binding signal (z-score),[5],1.97
same,glycan array binding signal (z-score),[6],-0.322
same,glycan array binding signal (z-score),GlcNAc(b1-6)GalNAc,-0.325
same,glycan array binding signal (z-score),[7],-0.312
same,glycan array binding signal (z-score),[8],-0.311
same,glycan array binding signal (z-score),[9],-0.327
same,glycan array binding signal (z-score),[10],-0.32
same,glycan array binding signal (z-score),[11],0.758
same,glycan array binding signal (z-score),[12],0.186
same,glycan array binding signal (z-score),Neu5Ac(a2-6)Gal,-0.314
same,glycan array binding signal (z-score),[13],-0.303
same,glycan array binding signal (z-score),[14],-0.324
same,glycan array binding signal (z-score),[15],-0.323
same,glycan array binding signal (z-score),[16],-0.327
same,glycan array binding signal (z-score),[17],0.052

# Reference: the supplement of paper PMC8728848
